Results on 29 compounds are retold here after the supplement of paper PMC13380429.

Assay [1] relates to Vero E6 infected with SARS-CoV-2. Kind of assay: morphology score (similarity to uninfected cells); higher = more like uninfected cells. Conditions: 24 h.
The test system is the same in assay [2]. Kind of assay: SARS-CoV-2 infection rate relative to infected DMSO; higher = more infection, active = 60 or less. Conditions: 24 h.

In turn, `Cc1nc2ccc(-n3ncc(C(=O)c4cc5ccccc5[nH]4)c3N)cc2[nH]1` (0.833333 µM) gave a morphology score in assay [1] of 0.131. Further, in assay [2], the SARS-CoV-2 infection rate is 101% (inactive).

Compound `O=C(O)CCc1cc(I)c(Oc2ccc(O)cc2)c(I)c1` [diiodothyropropionic-acid] (10 µM) showed a morphology score in assay [1] of 0.207. For the same compound, the SARS-CoV-2 infection rate in assay [2] is 92% (inactive).

Compound `CC1(C)C(=O)NC2=C1C(=O)C(=O)c1ccccc12` (0.833333 µM) had a morphology score in assay [1] of -0.0548. The SARS-CoV-2 infection rate in assay [2] is 114% (inactive).

For the compound `Oc1cc2c(c(Cl)c1O)CCNCC2c1ccccc1` (stereo not drawn) (10 µM), in assay [1], the morphology score was 0.16. Further, the SARS-CoV-2 infection rate in assay [2] was 97.5% (inactive).

`Cc1ccc(C(=O)NCCCCCC(=O)Nc2ccccc2N)cc1` (0.833333 µM) came in with a morphology score in assay [1] of -0.0541. In addition, the SARS-CoV-2 infection rate in assay [2] is 120% (inactive).

`O=C(O)Cc1ccc(OCCNC[C@H](O)c2ccccc2)cc1` (10 µM): the morphology score in assay [1] is -0.102. In addition, in assay [2], the SARS-CoV-2 infection rate is 106% (inactive).

In assay [1], `CCOC(=O)Nc1nc2ccccc2[nH]1` [lobendazole] (10 µM) came in with a morphology score of 0.0965. The SARS-CoV-2 infection rate in assay [2] was 101% (inactive).

As for `CCc1nc(C)ccc1O` [emoxipin] (10 µM), in assay [1], the morphology score worked out at 0.143. In assay [2], the SARS-CoV-2 infection rate is 99.5% (inactive).

Take `COc1ccccc1OCCNCC(O)COc1cccc2[nH]c3ccccc3c12` (stereo not drawn) [carvedilol] (10 µM): the morphology score in assay [1] is 0.134. Moreover, the SARS-CoV-2 infection rate in assay [2] was 97.5% (inactive).

In turn, `N[C@@H](CC(=O)N1CCn2c(nnc2C(F)(F)F)C1)Cc1cc(F)c(F)cc1F` [sitagliptin] (10 µM) returned a morphology score in assay [1] of 0.0472. For the same compound, the SARS-CoV-2 infection rate in assay [2] is 98% (inactive).

In assay [1], `CCCCCCCCNC(=O)/C(C#N)=C/c1cn(CCCN(C)C)c2ccccc12` [dynole-34-2] (10 µM) returned a morphology score of 0.659. The SARS-CoV-2 infection rate in assay [2] was 35.5% (active).

As for `Nc1nc(=O)c2c([nH]1)NCC(CNc1ccc(C(=O)N[C@@H](CCC(=O)O)C(=O)O)cc1)N2C=O` (stereo partly drawn) [leucovorin] (10 µM), the morphology score in assay [1] is -0.0198. Further, in assay [2], the SARS-CoV-2 infection rate was 89.8% (inactive).

Compound `CN(CCCN1c2ccccc2CCc2ccccc21)CC(=O)c1ccc(Cl)cc1` [lofepramine] (10 µM) yielded a morphology score in assay [1] of -0.0945. For the same compound, the SARS-CoV-2 infection rate in assay [2] was 114% (inactive).

In assay [1], `CC(=O)NO` [acetohydroxamic-acid] (10 µM) returned a morphology score of -0.0513. The SARS-CoV-2 infection rate in assay [2] is 106% (inactive).

On to `CCOC(=O)COc1ccc2c(=O)cc(-c3ccccc3)oc2c1` [efloxate] (10 µM), for which the morphology score in assay [1] stood at 0.19. Moreover, in assay [2], the SARS-CoV-2 infection rate was 96.5% (inactive).

Compound `CCOc1ccc2ccccc2c1C(=O)N[C@@H]1C(=O)N2[C@@H]1SC(C)(C)[C@@H]2C(=O)O` [nafcillin] (10 µM) displayed a morphology score in assay [1] of -0.164. In addition, the SARS-CoV-2 infection rate in assay [2] is 112% (inactive).

Regarding `O=C(NS(=O)(=O)c1ccc(Br)s1)c1ccc(Cl)cc1Cl` [tasisulam] (10 µM), the morphology score in assay [1] stood at 0.161. For the same compound, the SARS-CoV-2 infection rate in assay [2] is 109% (inactive).

`CC(C)[C@@H](CN1CC[C@@](C)(c2cccc(O)c2)[C@@H](C)C1)NC(=O)[C@H]1Cc2ccc(O)cc2CN1` (10 µM): the morphology score in assay [1] is -0.0336. Moreover, the SARS-CoV-2 infection rate in assay [2] was 99.5% (inactive).

In the case of `O=C(CCCN1CCN(c2ccccn2)CC1)c1ccc(F)cc1` [azaperone] (10 µM), the morphology score in assay [1] came out at 0.13. Further, in assay [2], the SARS-CoV-2 infection rate was 83% (inactive).

In assay [1], `Cc1nc(Nc2cnn(C3CCNCC3)c2)nc2c1N(C)C(=O)c1cc3ccccc3cc1N2C` (0.833333 µM) returned a morphology score of 0.143. Also, the SARS-CoV-2 infection rate in assay [2] was 104% (inactive).

With `Cc1cc(NC(=O)NCCN2CCC(O)(Cc3ccccc3)CC2)c2ccccc2n1` [palosuran] (10 µM), the morphology score in assay [1] was -0.00351. Besides, the SARS-CoV-2 infection rate in assay [2] was 112% (inactive).

Regarding `O=C1CCC(N2C(=O)c3ccccc3C2=O)C(=O)N1` (stereo not drawn) [thalidomide] (10 µM), the morphology score in assay [1] is -0.223. Also, the SARS-CoV-2 infection rate in assay [2] was 104% (inactive).

For the compound `Nc1ccc(C(=O)Nc2cccc(-c3nc(N4CCOCC4)c4oc5ncccc5c4n3)c2)cn1` (10 µM), the morphology score in assay [1] was 0.168. Also, the SARS-CoV-2 infection rate in assay [2] was 94.5% (inactive).

Consider `CC(=O)N(CC(C)C(=O)O)c1c(I)cc(I)c(N)c1I` (stereo not drawn) [iocetamic-acid] (10 µM), for which the morphology score in assay [1] stood at 0.0591. Moreover, in assay [2], the SARS-CoV-2 infection rate is 97% (inactive).

As to `CNCCCOc1cc(F)c(-c2c(Cl)nc3ncnn3c2N[C@@H](C)C(F)(F)F)c(F)c1` [cevipabulin] (10 µM), the morphology score in assay [1] is -0.0738. In addition, in assay [2], the SARS-CoV-2 infection rate was 92% (inactive).

In the case of `O=C(O)[C@H]1CC[C@H](c2cc3cccnc3c(-c3cccc(F)c3)n2)CC1` (10 µM), the morphology score in assay [1] turned out to be 0.315. Moreover, the SARS-CoV-2 infection rate in assay [2] was 103% (inactive).

With `O=C(O)c1nc(=O)[nH]c(=O)[nH]1` [oxonic-acid] (10 µM), the morphology score in assay [1] is -0.0587. The SARS-CoV-2 infection rate in assay [2] is 115% (inactive).

Compound `Nc1ccc(-c2nc3ccc(-c4nc5ccc(N)cc5[nH]4)cc3[nH]2)cc1` (10 µM) came in with a morphology score in assay [1] of -0.218. Besides, the SARS-CoV-2 infection rate in assay [2] was 108% (inactive).

`COc1ccc(C(C)=O)c(O)c1` [paeonol] (10 µM) registered a morphology score in assay [1] of 0.0505. Moreover, the SARS-CoV-2 infection rate in assay [2] is 100% (inactive).
